Measurements reported in PubChem BioAssay AID431 (Sanford-Burnham Center for Chemical Genomics, 2006).
Hit rate of the full screen: of about 63,000 compounds, about 1,100 (1.7%) were called active.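 The calls were made as follows: active = compounds whose percent cytotoxicity in the single-dose primary screen, scaled between solvent and toxic-drug controls, exceeds 50; inactive = the rest.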 The list comes from a sample in which actives are over-represented; it also holds similar structures and randomly drawn compounds. Results with a measured potency or affinity are listed apart.

Test: viability loss of HPDE-C7K cells – cell-based, fluorescence, HTS, primary screen (AID 431);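 also: 0% = DMSO solvent wells and 100% = doxorubicin-treated wells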
Conditions: HPDE-C7K KRASV12 cells, Alamar Blue viability, 48 h; at 10 µM; active compounds read high

| SMILES | cytotoxicity |
| --- | --- |
| CCOC(=O)c1ccc(NC(=O)NC(C)C2CCCO2)cc1 (configuration not stated) | -0.2% (inactive) |
| COc1cccc(C2C=C(c3ccc(Br)s3)Nc3ncnn32)c1OC (configuration not stated) | -7.6% (inactive) |
| CCOC(=O)C1=C(SCC(=O)Nc2ccccc2)NC(=O)C(C#N)C12CCCCC2 (configuration not stated) | 5.3% (inactive) |
| CN1CC2(Cc3c1ccc1ccccc31)C(=O)OC(C)(C)OC2=O | 64.4% (active) |
| CCNc1sc(C(=O)c2cccs2)c(N)c1-c1nc2ccccc2s1 | 74.9% (active) |
| O=S(=O)(Nc1ccc(S(=O)(=O)N2CCOCC2)cc1)c1ccccc1 | 7.6% (inactive) |
| COc1ccc(OC)c(NS(=O)(=O)c2ccc3c(c2)CCC(=O)N3)c1 | 3.2% (inactive) |
| N#CC1=C(N)Oc2n[nH]c(-c3cccs3)c2C1c1ccsc1 (configuration not stated) | -8.3% (inactive) |
| c1cn2cc(CN3CCOCC3)nc2s1 | -3.4% (inactive) |
| CC(/C=C/c1ccccc1)=N/O | -7.4% (inactive) |
| Cc1cc(C(=O)CSc2nnc(-c3ccccc3)n2C)c(C)n1C | 16.6% (inactive) |
| O=C(CSc1nnc(-c2ccccc2)o1)n1c2c(c3ccccc31)CCCC2 | 69.9% (active) |
| O=C(Nc1ccccc1N1CCN(C(=O)c2ccccc2)CC1)c1cc2ccccc2o1 | -7.4% (inactive) |
| CC(CN1CCOCC1)OC(=O)c1ccc2c(c1)OCCO2 (configuration not stated) | 9.2% (inactive) |
| O=S(=O)(Nc1nc2ccccc2nc1NCc1ccco1)c1ccc(Cl)cc1 | 20.9% (inactive) |
| NC1=NC(c2ccc(Cl)cc2)n2c(nc3ccccc32)N1 (configuration not stated) | -23.5% (inactive) |
| Fc1ccc2[nH]c3c(N4CCN(Cc5ccc6c(c5)OCO6)CC4)ncnc3c2c1 | 95.1% (active) |
| Cc1csc(NC(=O)c2nc3nc(C)cc(C)n3n2)n1 | -16.1% (inactive) |
| CCC(=O)Nc1ccc(NC(=O)c2ccco2)cc1 | -4% (inactive) |
| CCn1c(Cc2ccc(OC)cc2)nnc1SCC(=O)Nc1nc2ccccc2s1 | -6.3% (inactive) |
| Cn1c2c(c(=O)n(C)c1=O)CN(Cc1ccc3c(c1)OCO3)CN2 | 4.8% (inactive) |
| COc1ccc(OC(=O)c2cc3ccccc3o2)cc1 | 12.8% (inactive) |
| CCOc1ccc(C2CC(=O)NC(SCC(=O)OC)=C2C#N)cc1 (configuration not stated) | -6.5% (inactive) |
| CCc1nc2sc3c(c2c(=O)n1N)CCC3 | -6.1% (inactive) |
| COc1ccc(-n2c(Cc3cccn3C)nnc2SCC(=O)Nc2ccc(Cl)cc2)cc1 | 48.9% (inactive) |

| SMILES | cytotoxicity |
| --- | --- |
| CC(C)[C@H](NC(=O)OC(C)(C)C)c1nnc(S(=O)(=O)Cc2c(F)cccc2Cl)o1 | -5.9% (inactive) |
| CCCCN(CC)S(=O)(=O)c1ccc(C(=O)Nc2nnc(COC)o2)cc1 | 3.4% (inactive) |
| O=C(Nc1ccc(N2CCOCC2)cc1)c1ccc2nc(-c3ccco3)c(-c3ccco3)nc2c1 | -26.4% (inactive) |
| N#CC(C(=O)OC1CCCCC1)c1nc2ccccc2nc1N1CCCCC1 (configuration not stated) | 5.4% (inactive) |
| O=C(O)c1c(-c2ccccc2)c2oc3ccccc3c2[nH]c1=O | 81.6% (active) |
| CC(C)Cc1nc(C(N)=O)c2[nH]c(=O)n(-c3ccc(F)cc3)c2n1 | -1.8% (inactive) |
| Cc1cnc(NC(=O)CSc2ncc(-c3ccccc3)n2Cc2ccco2)s1 | -4.7% (inactive) |
| CCCNC(=O)Cc1ncn[nH]1 | 3.6% (inactive) |
| N=c1c2c(-c3ccccc3)c(-c3ccccc3)oc2ncn1CCN1CCOCC1 | 33.6% (inactive) |
| Cc1ccc(OCc2nc(-c3ccccn3)no2)c(Br)c1 | 26.3% (inactive) |
| CCOc1ccc(NS(=O)(=O)c2ccc(SC)cc2)cc1 | 8.6% (inactive) |
| Cc1cc(C)c(C#N)c(N2CCCC(C(N)=O)C2)n1 (configuration not stated) | -4.9% (inactive) |
| O=C(Nc1cc(C(F)(F)F)ccc1N1CCOCC1)c1ccco1 | -2.4% (inactive) |
| COCCOC(=O)c1[nH]c2c(c1C)C(=O)CC(c1ccc(N(C)C)cc1)C2 (configuration not stated) | -10.1% (inactive) |
| O=C(O)C1C2CCC(C2)C1C(=O)NCCCn1ccnc1 (configuration not stated) | -7.9% (inactive) |
| CCSC1=C(C#N)C(c2ccccc2OC)CC(=O)N1 (configuration not stated) | -0.5% (inactive) |
| COc1ccc(OC)c2sc(N3CCN(c4ccccc4)CC3)nc12 | 15.9% (inactive) |
| COc1ccc(NS(=O)(=O)c2ccc3oc4ccccc4c3c2)cn1 | 35.2% (inactive) |
| O=C(NC1CCCCC1)N1CCC(n2c(=O)[nH]c3ccccc32)CC1 | -0.1% (inactive) |
| Cc1cc(NC(=O)c2cc(-c3ccncc3)nc3c(C)cccc23)no1 | 68.1% (active) |
| CCOC(=O)c1oc2ccc(Br)cc2c1CSc1nnc(C)s1 | -7.5% (inactive) |
| CCCc1ccc(Oc2cn[nH]c2-c2ccc(O)c(C)c2O)cc1 | 119% (active) |
| CC1CCCC(NC(=O)CSc2nnc(N)s2)C1C (configuration not stated) | -4.3% (inactive) |
| COc1ccccc1NC(=O)Nc1ccc2c(c1)OCCO2 | -11.4% (inactive) |
| CCOc1ccc(C(=O)Nc2c3c(nn2-c2cccc(C)c2C)CS(=O)C3)cc1 (configuration not stated) | -6.5% (inactive) |

| SMILES | cytotoxicity |
| --- | --- |
| O=C(Cn1c(=O)sc2ccccc21)NCCOc1ccccc1F | -11.5% (inactive) |
| CC1CC(C)CN(Cc2nc(N)nc(Nc3ccc4ccccc4c3)n2)C1 (configuration not stated) | 58.4% (active) |
| CC(=Nc1ccccc1)Nc1ccccc1 | -3.8% (inactive) |
| COC(=O)c1ccc(CSc2nnc(Nc3ccccc3OC)s2)o1 | 44.9% (inactive) |
| COc1ccc(-c2[nH]ncc2-c2cnc(C)s2)c(O)c1 | 7.2% (inactive) |
| CCC(C)(C(=O)NC1CCCCC1)N(CC1CCCO1)C(=O)c1ccccn1 (configuration not stated) | -5.6% (inactive) |
| CCOc1ccccc1NC(=O)Cn1nnc(C(=O)Nc2ccc(C)cc2)c1N | 5.2% (inactive) |
| C=CCn1cnc2c(c1=O)c1nc3ccccc3nc1n2/N=C/c1cccc(OC)c1 | 55.1% (active) |
| OCc1ccnc2c(O)cccc12 | 11.7% (inactive) |
| Cc1ccccc1S(=O)(=O)Cc1ccc(C(=O)N2CCN(c3ncccn3)CC2)o1 | -21.5% (inactive) |
| Cc1nc2cc(CO)ccc2s1 | 1.8% (inactive) |
| O=C(NC1CCCC1)c1sc(=S)n2c1[nH]c(=O)c1ccccc12 | 68.9% (active) |
| Cc1nn(-c2nc3ccccc3s2)c(N)c1-c1ccccc1 | 5.2% (inactive) |
| Cc1cccc2sc(NC(=O)CN(C)S(=O)(=O)c3cccs3)nc12 | 28.8% (inactive) |
| CCn1c2ccccc2c2cc(N)ccc21 | 22.9% (inactive) |
| CCOC(=O)c1ccc(NC(=O)CN2CCN(c3ccccc3)CC2)cc1 | -0.6% (inactive) |
| CCOC(=O)C1=C(C)C(c2ccc(OC)cc2OC)NC(=O)N1 (configuration not stated) | -21.1% (inactive) |
| O=C(CSCc1ccco1)c1cccs1 | -15.8% (inactive) |
| Oc1cccc(-c2nc3ccccc3s2)c1 | 0.9% (inactive) |
| COc1ccc(-c2n[nH]c(C)c2-c2ccc(Cl)cc2)c(O)c1OC | -14.6% (inactive) |
| Cc1nnc(SCc2cc(=O)[nH]c(Nc3nc(C)c4ccccc4n3)n2)s1 | 3.9% (inactive) |
| COC(=O)CN(c1ccc(F)cc1)S(=O)(=O)c1ccccc1 | -5.6% (inactive) |
| CCc1ccc(-n2c(O)cnc2Nc2nc(C)cc(C)n2)cc1 | -3% (inactive) |
| C=CCn1c(SCCN2CCOCC2)nc2c1c(=O)[nH]c(=O)n2C | -10.8% (inactive) |
| Nc1c(C(=O)NCCN2CCOCC2)c2nc3ccccc3nc2n1-c1ccc2c(c1)OCO2 | -10.7% (inactive) |

| SMILES | cytotoxicity |
| --- | --- |
| Cc1ccc(Cl)cc1N1CCN(Cc2nc3c(c(=O)[nH]c(=O)n3C)n2Cc2ccccc2F)CC1 | 117% (active) |
| O=C(Cn1cc2c(n1)CCCC2)Nc1ccccc1Cl | -7.1% (inactive) |
| O=C1c2ccccc2-c2nccnc21 | -3.8% (inactive) |
| CCCOc1c(OC)cccc1C1CC(=O)Nc2cc3c(cc21)OCO3 (configuration not stated) | 9.6% (inactive) |
| CCC(C)(C)n1nnnc1C(c1cc2ccc(C)cc2[nH]c1=O)N(Cc1cccnc1)Cc1ccco1 (configuration not stated) | 14.1% (inactive) |
| CCc1nnc(NC(=O)CSc2nnc(Cc3ccccc3)n2-c2ccccc2)s1 | -4.7% (inactive) |
| CCCCN(CCCC)S(=O)(=O)c1ccc(C(=O)Nc2nnc(COC)o2)cc1 | 66.7% (active) |
| O=C(O)c1ccc2cccc(Cl)c2c1O | 24.3% (inactive) |
| Cc1nn(Cc2ccccc2Cl)c(C)c1NC(=O)C1C2CCC(O2)C1C(=O)O (configuration not stated) | 0.4% (inactive) |
| CCCCN(C)S(=O)(=O)c1ccc(C(=O)Nc2nnc(CSC)o2)cc1 | -2% (inactive) |
| Cc1[nH]nc2c1C(c1ccc(F)cc1)C(C#N)=C(N)O2 (configuration not stated) | -10.6% (inactive) |
| COc1ccc(CCNC(=O)CSc2nc(-c3ccco3)cc(C(F)(F)F)n2)cc1OC | -11.5% (inactive) |
| COc1cccc(N2CCN(Cc3nc4ccccc4c(=O)[nH]3)CC2)c1 | 4.2% (inactive) |
| CN(CC(=O)N1CCc2ccccc21)S(=O)(=O)c1ccc(Cl)cc1 | 1.1% (inactive) |
| O=C1CC(c2cccc(Cl)c2)Cc2nc(N3CCOCC3)ncc21 (configuration not stated) | -18.3% (inactive) |
| CCCc1nc(N2CCOCC2)c(C#N)c2c1CCCC2 | -0.6% (inactive) |
| Cn1c(-c2ccc3c(c2)OCO3)cnc1NCc1cccc(Cl)c1 | 63.6% (active) |
| CC(=O)C1=C(C)NC(SCC(=O)c2ccc(Cl)c(Cl)c2)=C(C#N)C1c1ccco1 (configuration not stated) | 77.4% (active) |
| Cc1cc(=O)c2cc(Cl)ccc2[nH]1 | -4.6% (inactive) |
| CCOC(=O)CC(=O)CSc1nc(N)c(C#N)c(-c2ccc(F)cc2)c1C#N | 16.5% (inactive) |
| O=C(Nc1ccccc1Cl)N1CCN(c2ccc3nnc(-c4ccc(F)cc4)n3n2)CC1 | 19.5% (inactive) |
| O=c1[nH]c(Nc2ccccc2)cc2ccccc12 | 0.6% (inactive) |
